{"source": "PubChem BioAssay (EPA / NIEHS)", "note": "The source made the active and inactive calls. The calls were made as follows: active = hit-call score of the fitted dose curve at least 0.9, where 1 is the maximum; inactive = score below 0.9."}
{"read-out": "Interleukin 6 Receptor (IL6R), IL6R (gene 3570)", "experiment": "LTEA_HepaRG_IL6R: Life Technologies and Expression Analysis (LTEA) Assay for Interleukin 6 Receptor (IL6R) using HepaRG (AID 2283510);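 as to AC50: TaqMan qRT-PCR signal normalized to ACTB GAPDH and POLR2A housekeeping genes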", "conditions": "mRNA level, 48 h; actives raise or lower the signal", "method": "LTEA_HepaRG is a cell based, multiplexed-readout assay that uses HepaRG, a human liver cell line, with measurements taken at 48 hours after chemical dosing on a 96-well plate.LTEA_HepaRG_IL6R is one of 102 assay component(s) measured in the LTEA HepaRG cell culture assay. It is a marker of Inflammation.Data from the assay component LTEA_HepaRG_IL6R was analyzed into 1 endpoint. This assay endpoint, LTEA_HepaRG_IL6R, was analyzed with bidirectional fitting relative to DMSO as the negative control and baseline of activity. Using a type of inducible reporter, measures of mRNA induction for gain or loss-of-signal activity can be used to understand regulation of transcription factor activity. To generalize the intended target to other relatable targets, this assay endpoint is annotated to the cytokine receptor intended target family, where the subfamily is JAK-STAT cytokine receptor.\nA total of 1060 chemcials from the ToxCast library were tested in eight-point concentration-response experiments. Cell culture and cytotoxicity assays were conducted at Thermo Fisher Scientific's Custom Services facility (Madison, WI). A single lot of human HepaRG cells (Thermo Fisher Scientific, Frederick, MD) was used for the cell culture experiments. 96-well format collagen type I coated plates of human HepaRG cells were prepared using established methods. Briefly, cryopreserved HepaRG cells were thawed, plated at a density of approximately 100,000 cells/well in HepaRG Thaw, Plate, and General Purpose media (HPRG770, Thermo Fisher Scientific), and incubated for 48 hours. 0.5% DMSO was selected as vehicle control to balance the requisite need of DMSO in HepaRG cultures to maintain differentiation (for example, baseline metabolism, proportions of hepatocytes vs. cholangiocytes), while enabling further hepatic receptor pathway activation (for example, PXR and CAR) in response to chemical exposure. 48 hours after plating, the culture medium was replaced with HepaRG Serum-Free Incudtion Media. Cells were exposed to each test chemical in duplicate and maintained in CO2 incubators for another 48 hours. Chemical plates were thawed to room temperature and 200x concentrations of treatment groups were prepared. 8-point conentration-reponse curves were made with the highest exposure at 100 uM, followed by half-log dilutions, all in 0.5% DMSO. Each test plate contained variouse controls, induction positive controls (1mM phenobarbital), cytotoxicity positive controls ([…] aflatoxin B1), vehicle controls (0.5% DMSO), and total lysis controls (0.5% DMSO). Cell morphology images were taken using an Essen IncuCyte FLR automated microscope, with six 96-well plates imaged in about 24 minutes. Images were captured and exported and JPEG files. Spent culture media was transfered to black-well plates for the LDH assay, and remaining media was sorted at -80 C for later use. Cells were treated with RLT buffer and frozen until shipped for gene expression analysis. Total RNA was isolated from the cell suspension in 75 uL of Buffer RLT (Qiagen, Germantown, MD 20874) by Quintiles/Expression Analysis (Durham, NC) using a custom isolation procedure. Total RNA from each plate well was transferred to a preamplification plate. Fluidigm's 96.96 Dynamic ArrayTM (Fluidigm, Amsterdam, the Netherlands) technology was used for gene expression analyses by quantitative reverse transcription polymerase chain reaction (qRT-PCR, performed by Quintiles/Expression Analysis, Durham, NC)89. Standard TaqManTM Assays (Applied Biosystems/ThermoFisher Scientific, Foster City, CA) were used to assess the expression of 93 genes selected based on their selectivity and sensitivity to important hepatic receptors known to be modulated by environmental chemicals; importance in human hepatocyte functionality; and hepatotoxicity. […]"}
{"smiles": "O=C(O)Cc1cc(I)c(Oc2cc(I)c(O)c(I)c2)c(I)c1", "AC50": "55 µM (active)"}
{"smiles": "CC(C)(C)c1ccc(O)c(C(C)(C)C)c1", "outcome": "inactive"}
{"smiles": "O=C(O)c1ccccc1C(c1ccc(O)cc1)c1ccc(O)cc1", "outcome": "inactive"}
{"smiles": "COCC(C)O", "note": "(stereo not given)", "outcome": "inactive"}
{"smiles": "O=c1c(-c2ccc(O)cc2)coc2cc(O)ccc12", "outcome": "inactive"}
{"smiles": "CC[C@H](C)[C@@H](C(=O)O)n1sc2ccccc2c1=O", "outcome": "inactive"}
{"smiles": "CCCCOCCO", "outcome": "inactive"}
{"smiles": "CCN(CC)CCNc1ccc(CNC=O)c2sc3ccc(OC)cc3c(=O)c12", "AC50": "22 µM (active)"}
{"smiles": "CC#C[C@]1(O)CC[C@H]2[C@@H]3CCC4=CC(=O)CCC4=C3[C@@H](c3ccc(N(C)C)cc3)C[C@@]21C", "AC50": "12.9 µM (active)"}
{"smiles": "c1ccc2c(c1)Cc1ccccc1-2", "outcome": "inactive"}
{"smiles": "CCCCCCCCCCCCN1CCCC1=O", "outcome": "inactive"}
{"smiles": "CCCOc1sc(C(=O)N2CCC(c3cc(CN)ccc3F)CC2)c(C)c1Br", "outcome": "inactive"}
{"smiles": "CC[C@H](c1ccc(O)cc1)[C@@H](CC)c1ccc(O)cc1", "AC50": "73.8 µM (active)"}
{"smiles": "c1ccc2c(c1)ccc1ccccc12", "outcome": "inactive"}
{"smiles": "CC(C)(C)c1cccc(C(C)(C)C)c1O", "outcome": "inactive"}
{"smiles": "O=C(OCCOCCOC(=O)c1ccccc1)c1ccccc1", "outcome": "inactive"}
{"smiles": "CN(C)C=O", "outcome": "inactive"}
{"smiles": "Cc1oc(-c2ccccc2)nc1CCOc1ccc(C[C@H](Nc2ccccc2C(=O)c2ccccc2)C(=O)O)cc1", "AC50": "30.6 µM (active)"}
{"smiles": "CCCCC(CC)COC(=O)CCCCC(=O)OCC(CC)CCCC", "note": "(stereo not given)", "outcome": "inactive"}
{"smiles": "Cc1cc(CCN2CCN(c3nsc4ccccc34)CC2)cc2c1NC(=O)CC2(C)C", "AC50": "84.7 µM (active)"}
{"smiles": "OCCC(F)(F)C(F)(F)C(F)(F)C(F)(F)C(F)(F)C(F)(F)C(F)(F)C(F)(F)F", "outcome": "inactive"}
{"smiles": "CC(=O)CC(C)(C)O", "outcome": "inactive"}
{"smiles": "CCCCCCCCC(=O)O", "outcome": "inactive"}
{"smiles": "COc1ccc([N+](=O)[O-])cc1N", "outcome": "inactive"}
{"smiles": "CC(C)(C)CC(C)(C)c1ccc(O)c(-n2nc3ccccc3n2)c1", "outcome": "inactive"}
{"smiles": "CCCOC(=O)c1ccc(O)cc1", "outcome": "inactive"}
{"smiles": "c1ccc2cc3c(ccc4ccccc43)cc2c1", "AC50": "9.75 µM (active)"}
{"smiles": "Oc1cc2ccccc2c2ccccc12", "outcome": "inactive"}
{"smiles": "CCc1ccc(CCOc2ccc(CC3SC(=O)NC3=O)cc2)nc1", "note": "(stereo not given)", "AC50": "63.5 µM (active)"}
{"smiles": "CCc1nn(C2CCCCC2)c2cc(C3(C#N)CCC(C(=O)O)CC3)ccc12", "note": "(stereo not given)", "outcome": "inactive"}
{"smiles": "Nc1cccc2c(N)cccc12", "outcome": "inactive"}
{"smiles": "CCC(C)(C)C1CCC(O)CC1", "note": "(stereo not given)", "outcome": "inactive"}
{"smiles": "CC(C)(C)c1cc(C(C)(C)C)c(O)c(C(C)(C)C)c1", "outcome": "inactive"}
{"smiles": "CCCCCCCC(=O)O", "outcome": "inactive"}
{"smiles": "CCCCCCCCOC(=O)CCCCCCCCC(=O)OCCCCCCCC", "outcome": "inactive"}
{"smiles": "CCCCCCC(=O)O", "outcome": "inactive"}
{"smiles": "OCCC(F)(F)C(F)(F)C(F)(F)C(F)(F)C(F)(F)C(F)(F)F", "outcome": "inactive"}
{"smiles": "ClC1=C(Cl)C(Cl)(Cl)C(Cl)=C1Cl", "outcome": "inactive"}
{"smiles": "Oc1cccc(O)c1", "outcome": "inactive"}
{"smiles": "CCCCCCCCCCCCc1ccccc1S(=O)(=O)O", "AC50": "83 µM (active)"}
